Assay outcomes as filed in PubChem BioAssay.
The list is not random: actives were taken first. Their share in the collection is about 3.6%.
TGFb inhibitor = inhibitors of TGF-b signaling. Potency, µM (top dose mostly 46.1 µM), inactives show at the highest dose activity, negative = inhibition, most hits filed as inhibitors. AID 588855. HepG2 CAGA-GFP TGF-b/SMAD3 reporter, GFP fluorescence, 18 h; TGF-beta stimulated, 500 pg/mL final. 1.2% of 410,000 active; also: % is scaled to controls: 0 for no effect and ±100 for the full control effect; nearly all actives have a fitted effect of over 65% in size
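Per well, imaged GFP fluorescence of HEPG2 CAGA-GFP cells gives the signal; cells get compound, then TGF-beta (500 pg/mL final), 18 h at 37 degrees C; %Activity versus -TGF-beta and +DMSO controls.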
A549 tox = A549 cytotoxicity, counter-screen for Nrf2 inhibitors; A549 ARE-Fluc cells, CellTiter-Fluor viability, 18-24 h; Potency, µM (titrated, usually from 46 µM), for the others: at the top dose activity change, negative = cytotoxicity, most hits filed as inhibitors; 0.16% of 390,000 active; AID 504648; also: % is scaled to controls: 0 for no effect and ±100 for the full control effect
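A549 ARE_Fluc cells in 5% FBS OPTI-MEM were exposed to compounds in concentration-response for 18-24 h at 37 deg C. Viability was read by CellTiter-Fluor fluorescence (Ex 405/Em 525) after 30 min, before the luciferase read.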
Nrf2 inh = blocks Nrf2 signaling; A549 ARE-Fluc reporter, luciferase luminescence, 18-24 h; Potency, µM (top dose mostly 46 µM), for inactives: top-dose activity change, negative = inhibition, hits mostly inhibitors; 2.1% of 360,000 active; AID 504444; also: % is scaled to controls: 0 for no effect and ±100 for the full control effect; nearly all actives have a fitted effect of over 60% in size
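Nrf2 activity is the BugLite luminescence, read 15 min after reagent at room temperature, following CellTiter-Fluor cytotoxicity readout (30 min, 37C). Compound titrations were applied for 18-24 h to 5000 A549 ARE_Fluc cells/well in 5% FBS OPTI-MEM.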
HepG2 tox = kills HepG2 cells in TGF-b inhibitor counter-screen | Potency, µM (titrated, usually from 46.1 µM), without a hit: top-dose activity change, negative = cytotoxicity, usual class: cytotoxic | AID 588856 | HepG2 CAGA-GFP viability, ATP luminescence, 18 h | 0.76% of 410,000 active
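CellTiter-Glo luminescence gave cytotoxicity after 18 hours at 37 degrees C. The cells were HepG2 CAGA-GFP in 1% FBS DMEM, stimulated with 500 pg/mL TGF-beta after compound addition. %Activity was normalised to no-cell wells (complete cell-killing) and DMSO (no toxicity), and curves were fitted and classified.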
Nrf2 ARE act = activates Nrf2 signaling | Potency, µM (top dose mostly 46.1 µM), for the others: top-dose activation, actives largely listed as activators | AREc32 ARE-luciferase reporter (MCF7-derived line), luminescence, 24 h | 0.31% of 410,000 active; also: % of control where 0% means no effect; nearly all actives have a fitted effect of over 65% in size
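AREc32_Fluc, 1000 cells/well, OPTI-MEM + 5% FBS, o/n 37 deg C 5% CO2; 23 nL cpd by pin tool, 24 hr; Steady-Glo 30 min RT, luminescence.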
Numbers without * were called inactive; ? = inconclusive; / = not tested or not shown; [ ] = remark or other dose. Calls follow the shape of the dose curve; as a rule, active = well fitted curve in the direction sought with a large enough effect; inconclusive = small, poorly fitted or top-dose-only effect, or another doubt; inactive = no such curve, though single readings can be large; an effect the other way counts as inactive or inconclusive. Potency is read from the fitted curve at half-maximal effect.

SMILES	TGFb inhibitor	A549 tox	Nrf2 inh	HepG2 tox	Nrf2 ARE act
NC1=NC[C@H](Cc2ccccc2)N1CC1CCCCC1	-9%	-1%	9%	-11%	-1%
Fc1ccc(Cn2nnnc2CN2CCN(C3CCCCC3)CC2)cc1	0%	-1%	5%	-1%	-1%
COc1ccc(Br)cc1/C=N/NC(=O)c1ccc(COc2ccc3c(c2)CCC3)o1	0%	-10%	-5%	8%	2%
CC(=O)N1CCc2cc(S(=O)(=O)C(C)CC(=O)Nc3ccc(OC(F)(F)F)cc3)ccc21 (configuration not stated)	-14%	-8%	12µM*	-3%	-1%
Cc1cccc(N(C)c2ncnc3onc(-c4ccc(F)cc4)c23)c1C	-23%	-15%	-10%	-2%	-1%
O=C1NCCCc2nc(Oc3ccccc3)sc21	?	-1%	6%	-1%	2%
Cc1ccc(CC(=O)N2CCN(c3ccc([N+](=O)[O-])cc3)CC2)cc1	-9%	?	21µM*	-17%	2%
O=C(Cn1c(COc2ccccc2)nc2ccccc21)Nc1cc(Cl)ccc1Cl	2%	?	18µM*	15%	-1%
COc1cccc(-c2cnc3c(NC=O)cc(-c4ccccc4)cn23)c1	8.9µM*	/	/	-30%	13%
Oc1c(N=Nc2ccccn2)ccc2ccccc12	6.3µM*	?	?	-44%	9%
CN(C(=O)c1cccc(NC(=O)Cc2ccc([N+](=O)[O-])cc2)c1)C1CC1	-30%	-6%	21µM*	-18%	3%
COc1ccc(Cl)cc1N(CC(=O)N1CCCC1)S(C)(=O)=O	-7%	0%	3%	1%	0%[9.22 µM]
COC(=O)Cc1c(C)nc2nc(-c3ccc(C)cc3)[nH]n2c1=O	-20%	11%	0%	-4%	3%
CC(C)COc1ccc(C/C(N)=N/n2cnnc2)cc1	-11%	-26%	16µM*	0%	2%
O=C(c1c(F)cccc1F)N1CCCC1	4%	-2%	3%	2%	-1%
Cc1ccc(-c2csc(-c3c[nH]c4ccccc34)n2)c(C)c1	?	?	?	20µM*	4%
CCNC(=O)C(CCSC)NS(=O)(=O)c1ccc(C)cc1 (configuration not stated)	-6%	2%	6%	-17%	0%
COc1cccc(C(=O)NNC2=C(C(=O)C(F)(F)F)CCC2)c1	?	-11%	?	4µM*	4%
CN(CC(=O)Nc1ccc(F)c(F)c1F)c1ncnc2sccc12	-6%	-7%	-1%	0%	4%
CCOc1ccc(CNC(=O)c2cnc3sc(N(CC)CC)nn3c2=O)cc1OC	0%	7%	-29%	-24%	-1%
C[C@@H]1C[C@H]2[C@@H]3CCC4=CC(=O)C=C[C@]4(C)[C@@]3(F)[C@@H](O)C[C@]2(C)[C@@]1(O)C(=O)COP(=O)(O)O	-7%	-2%	0.023µM*	6%	-1%
N#Cc1nc(-c2ccco2)oc1N1CCOCC1	0%	-2%	/	14%	13µM*
CC1=C(C(=O)Nc2ccc(Cl)cc2)C(c2ccccc2C)n2ncc(C(=O)Nc3ccc(C)cc3)c2N1 (configuration not stated)	?	-4%	-29%	-3%	6%
O=C(N/N=C/c1cc(Cl)cc(Cl)c1O)c1ccncc1	?	-8%	9.2µM*	-54%	-1%
CCOc1ccc(-n2c(N)c(C(=O)NCc3ccco3)c3nc4ccccc4nc32)cc1	-13%	6%	21%	-32%	11µM*
SMILES	TGFb inhibitor	A549 tox	Nrf2 inh	HepG2 tox	Nrf2 ARE act
N#Cc1ccc(CN2CCN(C(=O)c3ccc(S(=O)(=O)NCc4ccco4)cc3)CC2)cc1	?	?	8.2µM*	-17%	11%
COc1cccc(C2Nc3ccccc3C(=O)N2Cc2ccccc2)c1 (configuration not stated)	-1%	-2%	9%	-5%	3%
O=C(CCCn1c(=O)[nH]c2ccsc2c1=O)N1CCN(c2ccc(Cl)cc2)CC1	-37%	-1%	-18%[9.27 µM]	-1%	0%
C/C(=N\NC(=O)c1c(Cl)c(C)nn1C)c1cccc(NC(=O)c2cccc(F)c2)c1	-9%	0%	9.2µM*	0%	4%
CCC(=O)Nc1cccc(-c2cnc3ccccc3n2)c1	11%	11%	30%	-9%	2%
CC1CCC(C(C)C)C(OC(=O)COC(=O)c2cccn2C)C1 (configuration not stated)	-1%	12%	4%	-78%	0%
Cc1ccc2nc(-c3ccc(NC(=O)COC(=O)c4ccco4)cc3)sc2c1	11%	9%	6.5µM*	1%	0%
O=C(N/N=C\c1ccc(CNS(=O)(=O)c2ccccc2)o1)C(=O)Nc1ccc(F)cc1	0%	-5%	3%	-18%	1%[9.22 µM]
CC(=O)c1cccc(Oc2cc(NN3CCCCC3)c([N+](=O)[O-])cc2[N+](=O)[O-])c1	?	?	?	-19%	0%
CC1=C(C(=O)Nc2ccc(Cl)cc2)C(c2ccccc2)n2ncc(C(=O)Nc3ccccc3)c2N1 (configuration not stated)	?	-24%	16µM*	-36%	4%
O=C(Nn1cnc2ccccc2c1=O)c1ccc(Br)cc1	5%	6%	?	-20%	-1%
O=C(Nc1cccc([N+](=O)[O-])c1)Nc1cccs1	?	2%	1%	-40%	7.1µM*
O=C(NCCc1ccccc1)c1noc2c1CCc1ccccc1-2	-9%	1%	?	0%	1%
CCOc1cc(-c2cc(-c3ccc(C)o3)nc(N)c2C#N)ccc1O	19%	?	15µM*	-57%	5%
NC(=O)CC(NC(=O)c1ccccc1)c1ccc(N2CCN(c3ccc(F)cc3)CC2)c([N+](=O)[O-])c1 (configuration not stated)	?	-19%	21µM*	-10%	0%
O=C(Nc1ccncc1)c1ccccc1F	-2%	-14%	?	-41%	-1%
Cc1cccc(/C=C2/Sc3ccc(C(=O)NCCN4CCCC4)cc3NC2=O)c1	?	-5%	-4%	-131%	4%
Cc1ccc(S(=O)(=O)CCC(=O)N(CCCN2CCOCC2)c2nc3ccccc3s2)cc1	-25%	13%	?	-24%	13µM*
COc1ccc(NS(=O)(=O)c2ccc3c(c2)Cc2ccccc2-3)cn1	?	-20%	16µM*	-36%	0%
Cc1ccc(NCc2ccccc2O)cc1	-9%	-15%	8%	1%	0%
CCC1=NN(C(=O)c2ccccc2O)C(O)(c2ccccc2)C1 (configuration not stated)	13µM*	-21%	-13%	14µM*	?
CCN(CC)C(=O)CSc1nnc(COc2ccc(OC)cc2)n1N	-2%	-5%	-1%	-13%	0%
